This passage reports inhibition results from PubChem BioAssay AID778 (Sanford-Burnham Center for Chemical Genomics, 2007).

The inhibition is the relative decrease from the control value, in per cent.

Hit rate of the full screen: of about 96,000 compounds, about 20,000 (21%) were called active. These entries were drawn from the full list. Values without a mark were called inactive.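 Rule for the calls: active = CYP2C19 inhibition above a set limit at 5 µM in the primary screen (cut at about 50% in these data); inactive = the rest.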

Sequence of Cytochrome P450 2C19 (Homo sapiens) (P33261 whole entry, looked up): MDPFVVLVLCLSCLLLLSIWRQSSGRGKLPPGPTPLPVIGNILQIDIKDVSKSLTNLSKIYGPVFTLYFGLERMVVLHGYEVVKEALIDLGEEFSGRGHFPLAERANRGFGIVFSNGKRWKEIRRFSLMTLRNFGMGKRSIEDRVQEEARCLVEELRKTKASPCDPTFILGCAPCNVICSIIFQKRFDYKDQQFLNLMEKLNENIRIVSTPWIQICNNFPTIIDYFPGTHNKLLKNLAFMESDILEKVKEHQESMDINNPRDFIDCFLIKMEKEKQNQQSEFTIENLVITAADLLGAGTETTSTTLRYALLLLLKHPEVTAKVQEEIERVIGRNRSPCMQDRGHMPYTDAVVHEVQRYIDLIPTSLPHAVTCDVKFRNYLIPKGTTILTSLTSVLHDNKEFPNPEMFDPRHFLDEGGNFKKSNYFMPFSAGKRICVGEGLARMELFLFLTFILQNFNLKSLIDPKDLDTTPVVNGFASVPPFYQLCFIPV

This assay addresses Cytochrome P450 2C19 (Homo sapiens) (UniProt P33261). Nature of the assay: blockers of cytochrome P450 2C19 activity – biochemical, luminescence, ADME assay, primary screen (AID 778).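 Note: plate controls were negative control wells for no effect and 2.5 mM tranylcypromine positive control for full effect.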 The settings on record: CYP2C19 Supersomes, luciferin-H EGE luminescence, 30 min; at 5 µM; hits give high values.
In the case of `CCOc1cc2[nH]c(=S)n(CCN3CCCCC3C)c(=O)c2cc1OCC` (configuration not stated), the inhibition was 2.3%.

`Cc1ccc(-n2c(N)c(C(=O)N3CCOCC3)sc2=S)c(C)c1`: the inhibition was 20.4%.

For the molecule `O=C(Nc1nncs1)c1ccccc1NS(=O)(=O)c1cccs1`, the inhibition is 46.2%.

Turning to `O=C(CCS(=O)(=O)c1ccccc1)Nc1nc2c(s1)CCCC2`, the inhibition is 73.9% (active).

Take `CCCc1nc2oc3c(OCC)ncnc3c2c2c1COC(C)(C)C2`: the inhibition was -9.9%.

For the molecule `O=S(=O)(c1ccc2ccccc2c1)N1CCN(S(=O)(=O)N2CCOCC2)CC1`, the inhibition is 20.2%.

With `CCCN(CCC)CCNC(=O)c1cc2c(C)nc3ccccc3c2o1`, the inhibition is -9.3%.

`Cc1cccc(C(=O)Nc2ccc(CC(=O)O)cc2)c1`: the inhibition is -0.6%.

For `CCc1c(C)sc(NC(=O)c2cccs2)c1C(N)=O`, the inhibition was 84.1% (active).

In the case of `COC(=O)C(NC(C)=O)(Nc1nc2c(s1)CCCC2)C(F)(F)F` (configuration not stated), the inhibition is 39.3%.

For `O=C1c2oc3ccc(Br)cc3c(=O)c2C(c2cccc(F)c2)N1CCO` (configuration not stated), the inhibition is 40.4%.

Consider `COC(=O)c1sc(=S)n(-c2ccccc2)c1N`, for which the inhibition is 17.4%.

In the case of `O=C(CSc1nnc(-c2cccnc2)n1Cc1ccco1)c1ccc(Cl)c(Cl)c1`, the inhibition is 79.7% (active).

Consider `COc1ccccc1-c1nnc(SCC(=O)N2CC(C)CC(C)C2)o1` (configuration not stated), for which the inhibition is 49.2%.

`CCCOc1ccc(CN(CCO)CCO)cc1C(=O)OC`: the inhibition was 0.9%.

Turning to `COc1ccc(C2=NOC3(CC(=O)N(c4ccc(C)cc4)C3=O)C2)cc1` (configuration not stated), the inhibition was -13.3%.

Regarding `CCOc1ccc(N(CC(=O)NC2CCCCCC2)S(=O)(=O)c2c(C)[nH]c(=O)[nH]c2=O)cc1`, the inhibition is 25.2%.

Turning to `O=S1(=O)CCN2C(=N1)SC1=C2CCN(Cc2ccccc2)C1`, the inhibition is 48.1%.

Take `CCOC(=O)Cn1c(SC)nc2sc3c(c2c1=O)CC(C)(C)OC3`: the inhibition was 8.2%.

Take `CC(C)(CCl)C(=O)Nc1ccc(Sc2ccc(F)cc2)cc1`: the inhibition was -1.4%.

As for `CCOC(=O)C1=C(c2ccccc2)N=C2SCC(=O)N2C1c1ccc(O)c(OC)c1` (configuration not stated), the inhibition is 79.4% (active).

`CCN1CCN(Cc2nc3c(c(=O)n(C)c(=O)n3C)n2CC(=O)c2ccccc2)CC1`: the inhibition was 4.3%.

As to `Clc1ccc(C2CC(c3cccs3)n3ncnc3N2)cc1Cl` (configuration not stated), the inhibition is 81.9% (active).

Regarding `O=C(O)CCC(=O)NCc1ccc2[nH]c3c(c2c1)CCCC3`, the inhibition is -16.4%.

For `COC(=O)c1ccc(Oc2nc(Nc3ccc(F)cc3)nc(N3CCCC3)n2)cc1`, the inhibition was 32.3%.

On to `CC/S(CC1CC1(Cl)Cl)=N\S(=O)(=O)c1ccc(C)cc1` (configuration not stated), for which the inhibition was 9.6%.

Regarding `CCOc1ccc(NC(=O)c2ccccc2NS(C)(=O)=O)cc1`, the inhibition is 16.2%.

As for `CCOc1ccc2[nH]c(=O)c(CN(CCCO)C(C)=O)cc2c1`, the inhibition was -11.4%.

As for `CC(C)n1c(C(O)c2ccccc2)nc2ccccc21` (configuration not stated), the inhibition was 67.7% (active).

As to `O=C(O)CSC(NC(=O)c1cccnc1)(C(F)(F)F)C(F)(F)F`, the inhibition is -13.3%.

Take `CCCC(NC(=O)c1ccccc1)c1nc2ccccc2n1Cc1ccc(C(=O)OC)o1` (configuration not stated): the inhibition is 2.7%.

As for `O=C(NCCc1ccco1)c1nn(Cc2ccccc2)c(=O)c2ccccc12`, the inhibition is -8.3%.

As for `COc1cccc(NC(=O)C2c3cc(OC)c(OC)cc3C(=O)N(C)C2c2cccnc2)c1` (configuration not stated), the inhibition was 50.1% (active).

With `O=C(N/N=C/C=C/c1ccccc1)C1CC1(c1ccccc1)c1ccccc1` (configuration not stated), the inhibition is -19.2%.

Consider `CC(C)(O)C#Cc1ccc(C(=O)N2CCC(C(N)=O)(N3CCCCC3)CC2)cc1`, for which the inhibition is 14.8%.

Take `CSCCC(NC(N)=O)C(=O)N(C)CC(=O)Nc1ccc(C)cc1` (configuration not stated): the inhibition is 3.3%.

As for `CNC(=O)c1csc(-c2ccccc2)n1`, the inhibition was 23.7%.

On to `Cc1sc(NC(=S)NC(=O)c2cccs2)nc1-c1ccc(CC(C)C)cc1`, for which the inhibition was 4.5%.

Take `COc1ccc(-n2c(SC)nc(O)cc2=O)cc1`: the inhibition is 5.6%.

On to `CCOC(=O)C1=C(C)NC2=C(C(=O)CC(C)(C)C2)C1c1ccsc1` (configuration not stated), for which the inhibition was 50.4% (active).

On to `Cc1ccccc1OC(=O)Cn1c(C(F)(F)F)nc2ccccc21`, for which the inhibition is 35.4%.

Take `COc1ccc(N2CCN(C(=O)CSc3ncnc4c3cnn4-c3ccc(OC)cc3)CC2)cc1`: the inhibition is 5.1%.

`CCOC(=O)c1ccc(-c2ccc(C(=O)Nc3cccnc3)o2)cc1`: the inhibition was 14.1%.

In the case of `CCOc1ccccc1N=C1NC(=O)CS1`, the inhibition is -12.1%.

For the molecule `COc1ccc(-c2[nH]nc3c2C(c2ccncc2)C(C#N)=C(N)O3)cc1` (configuration not stated), the inhibition is -1.2%.

Turning to `COc1ccc(OCC(=O)NCCc2ccc(S(N)(=O)=O)cc2)cc1`, the inhibition was 19.4%.

Regarding `CCCC(C(=O)N1CCOCC1)N1C(=O)C2C3C=CC(C3)C2C1=O` (configuration not stated), the inhibition was -3.8%.

On to `O=P(O)(CP(=O)(c1ccccc1)c1ccccc1)c1ccccc1O`, for which the inhibition was 22.6%.

With `COc1ccccc1-n1cnc2cc(C(=O)NCC3CCCO3)ccc21` (configuration not stated), the inhibition is 13.8%.

In the case of `CCOC(=O)CSc1nc2c(c(=O)n(Cc3ccccc3Cl)c(=O)n2C)n1C`, the inhibition was -6%.

As for `COc1ccc(NC(=O)C(NC(C)=O)C(=O)NCc2ccccc2Cl)cc1` (configuration not stated), the inhibition was 12.9%.

In the case of `CC1Cc2ccccc2N1C(=O)CSc1nc2ccccc2o1` (configuration not stated), the inhibition is 76.8% (active).

As for `Cc1nnc(SCCCn2c(N3CCCCC3)nc3c2c(=O)[nH]c(=O)n3C)s1`, the inhibition is 22.6%.

Take `O=C(Nc1nnc(SCc2ccc(Cl)cc2Cl)s1)C1COc2ccccc2O1` (configuration not stated): the inhibition was 38.1%.

On to `O=C(Nc1cc(=O)[nH]c2ncnn12)c1ccccc1Cl`, for which the inhibition was 2.2%.

Regarding `O=C(CN1C(=O)CC(c2ccccc2)=Nc2ccccc21)NC1CCCCC1`, the inhibition was 52.2% (active).

For the molecule `Cc1cccc(C)c1NC(=O)CCS(=O)(=O)c1cccc2nsnc12`, the inhibition was 10.7%.

For the molecule `CC(=O)Nc1cccc(-c2cnc3ccccc3n2)c1`, the inhibition is 14.9%.

For `CCc1ccc(NC(=O)CSc2nnc(-c3cnccn3)n2Cc2ccco2)cc1`, the inhibition is 21.4%.

Regarding `COc1ccccc1CNCc1cccs1`, the inhibition was 31.8%.

Regarding `CCC(=O)NNc1cc(=O)c2c(=O)n(C)c(=O)n(C)c2[nH]1`, the inhibition is 11.1%.

Consider `O=C(CSCc1ccc([N+](=O)[O-])cc1)Nc1cccc(C(=O)Nc2ccccc2C(=O)O)c1`, for which the inhibition was 14.5%.

`COC(=O)Nc1ncc(CN2C(=O)c3ccccc3C2=O)s1`: the inhibition is 8.1%.

As for `O=C1c2ccccc2C(=O)N1Cc1cc(-c2ccccc2Cl)no1`, the inhibition was 37.2%.

As to `COC(=O)CSc1nc(C2CC2)nc2ccccc12`, the inhibition was 63.2% (active).

In the case of `CC(C)c1cc(C(N)=O)c(NC(=O)c2cccc(COc3ccc(Br)cc3)c2)s1`, the inhibition was 5.8%.

`Cn1c(=O)c2c(ncn2CC(=O)N2CCN(c3ccccc3)CC2)n(C)c1=O`: the inhibition was 4.9%.

For `CCOC(=O)c1ccn(-c2nc(-c3ccco3)cc(C(F)(F)F)n2)n1`, the inhibition was 9.7%.

Consider `COc1ccc(-c2nc3ccccc3n2CCC(C)C)cc1OC`, for which the inhibition is 61.3% (active).

With `CCCOc1ccc(-c2nc(N)n[nH]2)cc1`, the inhibition was 5.8%.

As to `CCc1ccc(CNC(=O)CCc2nc(-c3cccs3)no2)cc1`, the inhibition is 37.6%.

As to `O=C(O)CSCc1nc2ccccc2s1`, the inhibition is -10.2%.

As to `CCOc1ccc(-c2nnc(-c3ccco3)o2)cc1`, the inhibition was 19%.

In the case of `N#CC1=C(N)Oc2c(sc3ccccc23)C1c1ccco1` (configuration not stated), the inhibition was 22.6%.

For `Cc1ccsc1C(=O)OCC(=O)c1cc2ccccc2o1`, the inhibition is 44.1%.

In the case of `CC(C)(C)OC(=O)c1c(N)n(CCCN2CCCC2=O)c2nc3ccccc3nc12`, the inhibition is -3.9%.

For the molecule `Cc1ccc(Cl)cc1NC(=O)COC(=O)C1CCCCC1`, the inhibition is 32.1%.

On to `S=c1[nH]nc(-c2ccco2)n1/N=C/c1ccc(Br)s1`, for which the inhibition was -11.6%.

On to `O=P(c1ccc2c(c1)OCCO2)(N1CCOCC1)N1CCOCC1`, for which the inhibition was 21.2%.

On to `CCc1c(C)nc(N2CCN(Cc3ccccc3)CC2)[nH]c1=O`, for which the inhibition is 2.4%.

Regarding `Cc1ccc(-c2cc(C(=O)Nc3nn[nH]n3)c3ccccc3n2)c(C)c1`, the inhibition is -11%.

For the molecule `O=C1c2ccccc2S(=O)(=O)N1CC(O)Cn1c2ccccc2c2ccccc21` (configuration not stated), the inhibition is 73.4% (active).

Take `Cc1ccc(OCC(O)CN2CCN(CC(O)COc3ccc(C)cc3Cl)CC2)c(Cl)c1` (configuration not stated): the inhibition was -5.7%.

For the molecule `COc1ccccc1N1CC(O)=C(c2nc3ccccc3s2)C1=N`, the inhibition was 50.8% (active).

In the case of `O=S(=O)(c1cccs1)N1CCc2ccccc2C1`, the inhibition was 78% (active).

Take `CN(C)/C=C1/C(=O)Nc2ccccc21`: the inhibition is -9.6%.

On to `O=C(Nc1cccc2cccnc12)c1cccc(N2C(=O)CCC2=O)c1`, for which the inhibition is 22.2%.

Consider `CCOc1cccc(C(=O)Nc2nnc(-c3cccs3)s2)c1`, for which the inhibition is 2.2%.

With `CS(=O)(=O)c1ccc2nc(NC(=O)C3CCCCC3)sc2c1`, the inhibition was -0.8%.

Take `CNC(=O)CSc1nnc(CCc2ccccc2)n1-c1ccccc1`: the inhibition is -8.1%.

Take `COCc1[nH][nH]c(=O)c1C=Nc1ccc(F)cc1F`: the inhibition was -10.3%.

Consider `O=C(c1ccc(O)cc1)c1ccc(C(=O)O)c(C(=O)O)c1`, for which the inhibition was -0.1%.

Consider `CC1CN(C(=O)c2ccc3c(c2)OCO3)OC(c2ccccc2)O1` (configuration not stated), for which the inhibition was 74.6% (active).

On to `CC(C)CCNC(=O)C(C)N(C(=O)Cn1nnc(-c2ccc(F)cc2)n1)C1CCCC1` (configuration not stated), for which the inhibition was 78.7% (active).

Regarding `COC(=O)[C@H](CCSC)NC(=O)Nc1ccc(OC)cc1`, the inhibition was 38%.

As for `CC1CCc2c(sc(NC(=O)c3ccc(Cn4cc(Br)cn4)o3)c2C(N)=O)C1` (configuration not stated), the inhibition is 28.9%.

Take `Cc1ccc(S(=O)(=O)n2cnc3ccccc32)c(C)c1`: the inhibition is 4.5%.
